The full data set covers some 8,800 targets. This sample favours those with a hit. About 0.5% of all pairs of compound and target were hits. A number with no mark means an inactive call.
Legend:
Experiment in all cases: log2 fold change, soluble protein after heating vs DMSO (PISA); higher = thermal stabilisation; K562 lysate, 10 uM; active = over 0.2 and 3.5 SD of the protein, either way, in both replicates (recomputed)
[1] = compound: C#Cc1cccc(Nc2ncnc3cc(OCCOC)c(OCCOC)cc23)c1 [erlotinib]
Outline: (§1)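 Dounce homogenisation of K562 pellets in PBS pH 7.4 with 1 mM MgCl2 produced a crude extract, used at 1 mg/mL protein. Exposure to 10 μM compound lasted 30 min, and aliquots were then heated for 3 min across 48°C-58°C, pooled and brought to 0.5% NP-40 at 4°C. The supernatant after 21,000xg for 90 min was quantified by TMTpro 16plex LC-MS/MS with channel sums equalised. Duplicate values are given as log-two fold change in thermal stability relative to solvent controls.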

[2] = compound: C/C(=N\NC(=O)C1=CC(=CC=C1)S(=O)(=O)N2CCOCC2)/C3=C(C=CC(=C3)Cl)O
Outline: as §1

[3] = compound: C1=CC(=CC=C1C2=NC3=C(N2)C=C(C=C3)C(=O)N)OC4=CC=C(C=C4)Cl
Outline: as §1

[4] = compound: C1=CC2=C(C=CC(=C2)/C=C\3/C(=O)NC(=NCC4=CC=CS4)S3)N=C1
Outline: as §1

[5] = compound: C1=CC2=NC=CN=C2C=C1/C=C/3\C(=O)NC(=O)S3
Outline: as §1

[6] = compound: C1=CC=C(C=C1)C2=NC(=C(N2)C3=CC=NC=C3)C4=CC(=C(C=C4)Cl)O
Outline: as §1

[7] = compound: C1=CC=C2C(=C1)C3=NNC4=CC=CC(=C43)C2=O
Outline: as §1

[8] = compound: C1CCN(C1)C(=O)NC2=CC=CC(=C2)NC3=NC=C(C(=N3)NCCC4=CN=CN4)Br
Outline: as §1

[9] = compound: C1CN(CCC1(CC2=CC=C(C=C2)Cl)N)C3=NC=NC4=C3C=CN4
Outline: as §1

[10] = compound: C1COCCN1CCN2C3=CC=CC=C3N=C2NC(=O)C4=CC(=CC=C4)[N+](=O)[O-] [IRAK-1-4 Inhibitor I]
Outline: as §1

Chain of UniProt Q96E14 (Q96E14 whole entry, looked up): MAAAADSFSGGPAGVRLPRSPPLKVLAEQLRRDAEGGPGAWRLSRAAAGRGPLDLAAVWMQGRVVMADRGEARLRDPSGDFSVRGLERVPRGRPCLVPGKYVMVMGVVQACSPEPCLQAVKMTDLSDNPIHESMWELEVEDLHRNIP
Chain of UniProt Q99496 (Q99496 whole entry, looked up): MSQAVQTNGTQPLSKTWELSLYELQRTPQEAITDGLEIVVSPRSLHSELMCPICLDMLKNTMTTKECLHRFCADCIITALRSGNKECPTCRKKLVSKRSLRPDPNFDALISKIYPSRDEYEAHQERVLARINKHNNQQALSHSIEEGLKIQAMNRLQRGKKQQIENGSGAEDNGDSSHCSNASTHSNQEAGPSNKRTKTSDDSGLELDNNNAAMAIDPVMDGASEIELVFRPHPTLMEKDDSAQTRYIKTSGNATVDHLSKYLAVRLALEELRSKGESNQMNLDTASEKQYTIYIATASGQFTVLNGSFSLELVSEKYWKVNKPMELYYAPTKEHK
Chain of UniProt Q92698 (Q92698 whole entry, looked up): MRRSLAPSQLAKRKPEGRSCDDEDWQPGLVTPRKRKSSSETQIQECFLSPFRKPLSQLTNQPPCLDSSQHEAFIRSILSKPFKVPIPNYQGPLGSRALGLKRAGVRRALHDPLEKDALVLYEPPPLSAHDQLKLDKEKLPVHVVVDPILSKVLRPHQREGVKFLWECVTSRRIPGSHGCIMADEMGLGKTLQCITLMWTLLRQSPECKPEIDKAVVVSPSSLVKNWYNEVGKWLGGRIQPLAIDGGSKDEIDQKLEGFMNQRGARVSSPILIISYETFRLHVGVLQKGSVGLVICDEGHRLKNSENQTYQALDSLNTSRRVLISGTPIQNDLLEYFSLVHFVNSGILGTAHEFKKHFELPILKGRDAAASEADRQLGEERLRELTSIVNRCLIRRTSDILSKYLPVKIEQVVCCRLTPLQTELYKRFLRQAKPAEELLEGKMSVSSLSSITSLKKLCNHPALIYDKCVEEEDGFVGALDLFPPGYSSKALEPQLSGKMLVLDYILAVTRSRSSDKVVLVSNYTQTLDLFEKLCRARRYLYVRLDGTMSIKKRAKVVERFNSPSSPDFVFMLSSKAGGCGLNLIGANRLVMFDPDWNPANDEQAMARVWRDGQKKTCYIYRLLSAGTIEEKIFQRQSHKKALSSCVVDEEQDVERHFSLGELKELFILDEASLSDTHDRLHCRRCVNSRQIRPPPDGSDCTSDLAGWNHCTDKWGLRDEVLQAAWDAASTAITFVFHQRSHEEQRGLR
Chain of UniProt Q86X10 (Q86X10 whole entry, looked up): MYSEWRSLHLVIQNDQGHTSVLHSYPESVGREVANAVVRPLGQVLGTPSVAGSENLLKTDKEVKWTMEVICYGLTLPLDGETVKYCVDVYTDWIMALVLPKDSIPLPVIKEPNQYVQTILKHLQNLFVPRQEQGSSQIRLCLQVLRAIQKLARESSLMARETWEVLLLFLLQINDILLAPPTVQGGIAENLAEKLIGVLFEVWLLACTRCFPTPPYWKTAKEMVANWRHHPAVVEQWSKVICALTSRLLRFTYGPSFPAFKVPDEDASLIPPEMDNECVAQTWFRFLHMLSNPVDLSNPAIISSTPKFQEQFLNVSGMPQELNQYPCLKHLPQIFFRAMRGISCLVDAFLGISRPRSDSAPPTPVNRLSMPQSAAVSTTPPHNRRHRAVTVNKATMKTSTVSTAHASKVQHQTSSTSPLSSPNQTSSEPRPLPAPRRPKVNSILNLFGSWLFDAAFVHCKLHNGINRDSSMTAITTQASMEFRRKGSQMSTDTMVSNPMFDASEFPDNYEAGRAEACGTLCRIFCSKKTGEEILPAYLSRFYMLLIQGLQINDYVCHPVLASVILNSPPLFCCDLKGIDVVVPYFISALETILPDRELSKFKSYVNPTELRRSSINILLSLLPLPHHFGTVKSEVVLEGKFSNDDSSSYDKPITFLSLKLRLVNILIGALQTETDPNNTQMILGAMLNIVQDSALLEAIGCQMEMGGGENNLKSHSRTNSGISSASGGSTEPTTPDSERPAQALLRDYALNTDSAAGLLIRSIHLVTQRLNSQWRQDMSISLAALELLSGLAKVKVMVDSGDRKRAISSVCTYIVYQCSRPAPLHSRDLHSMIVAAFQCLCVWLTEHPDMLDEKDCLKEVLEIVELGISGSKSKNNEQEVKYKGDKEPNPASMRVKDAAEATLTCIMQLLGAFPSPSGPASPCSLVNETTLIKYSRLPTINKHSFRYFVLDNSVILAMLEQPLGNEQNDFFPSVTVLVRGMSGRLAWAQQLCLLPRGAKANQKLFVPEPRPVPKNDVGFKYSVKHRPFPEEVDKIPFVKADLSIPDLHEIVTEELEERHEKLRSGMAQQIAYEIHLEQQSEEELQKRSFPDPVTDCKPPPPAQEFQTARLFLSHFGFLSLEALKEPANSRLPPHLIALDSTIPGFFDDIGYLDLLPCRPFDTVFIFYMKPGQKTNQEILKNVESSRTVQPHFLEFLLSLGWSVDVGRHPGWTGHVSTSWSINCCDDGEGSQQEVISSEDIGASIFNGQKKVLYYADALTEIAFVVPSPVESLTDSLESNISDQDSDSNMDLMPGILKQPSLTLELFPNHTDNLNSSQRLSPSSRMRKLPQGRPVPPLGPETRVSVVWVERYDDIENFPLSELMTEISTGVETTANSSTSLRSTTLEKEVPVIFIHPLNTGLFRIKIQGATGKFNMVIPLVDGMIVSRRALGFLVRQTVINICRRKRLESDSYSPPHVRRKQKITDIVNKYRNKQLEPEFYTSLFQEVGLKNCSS
Chain of UniProt Q96JX3 (Q96JX3 whole entry, looked up): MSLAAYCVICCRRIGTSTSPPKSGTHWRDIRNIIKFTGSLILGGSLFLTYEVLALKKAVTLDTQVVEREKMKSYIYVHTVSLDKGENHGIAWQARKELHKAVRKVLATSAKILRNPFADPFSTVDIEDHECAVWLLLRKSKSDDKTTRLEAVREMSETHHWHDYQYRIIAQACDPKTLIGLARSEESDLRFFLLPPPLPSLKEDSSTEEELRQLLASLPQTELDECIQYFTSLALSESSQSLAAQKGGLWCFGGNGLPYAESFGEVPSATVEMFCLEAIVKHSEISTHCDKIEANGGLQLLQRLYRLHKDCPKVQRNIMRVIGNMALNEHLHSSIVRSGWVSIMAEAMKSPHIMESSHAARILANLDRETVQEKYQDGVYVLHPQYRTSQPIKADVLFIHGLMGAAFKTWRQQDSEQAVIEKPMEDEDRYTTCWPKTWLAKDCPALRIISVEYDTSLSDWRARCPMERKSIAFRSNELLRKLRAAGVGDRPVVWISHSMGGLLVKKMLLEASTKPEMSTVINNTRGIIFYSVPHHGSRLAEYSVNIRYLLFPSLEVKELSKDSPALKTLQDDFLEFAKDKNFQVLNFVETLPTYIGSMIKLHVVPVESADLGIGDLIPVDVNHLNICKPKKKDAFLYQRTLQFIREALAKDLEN
Chain of UniProt Q8TEB9 (Q8TEB9 whole entry, looked up): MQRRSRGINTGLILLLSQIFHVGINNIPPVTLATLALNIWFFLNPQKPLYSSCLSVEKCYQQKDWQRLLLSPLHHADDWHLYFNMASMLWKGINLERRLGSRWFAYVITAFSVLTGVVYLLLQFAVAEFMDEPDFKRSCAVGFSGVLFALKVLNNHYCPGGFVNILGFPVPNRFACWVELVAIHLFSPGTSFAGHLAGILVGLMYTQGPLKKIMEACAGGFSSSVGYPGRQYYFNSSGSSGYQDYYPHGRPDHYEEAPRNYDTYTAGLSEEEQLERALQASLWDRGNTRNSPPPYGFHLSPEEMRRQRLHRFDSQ
Chain of UniProt Q9UPW6 (Q9UPW6 whole entry, looked up): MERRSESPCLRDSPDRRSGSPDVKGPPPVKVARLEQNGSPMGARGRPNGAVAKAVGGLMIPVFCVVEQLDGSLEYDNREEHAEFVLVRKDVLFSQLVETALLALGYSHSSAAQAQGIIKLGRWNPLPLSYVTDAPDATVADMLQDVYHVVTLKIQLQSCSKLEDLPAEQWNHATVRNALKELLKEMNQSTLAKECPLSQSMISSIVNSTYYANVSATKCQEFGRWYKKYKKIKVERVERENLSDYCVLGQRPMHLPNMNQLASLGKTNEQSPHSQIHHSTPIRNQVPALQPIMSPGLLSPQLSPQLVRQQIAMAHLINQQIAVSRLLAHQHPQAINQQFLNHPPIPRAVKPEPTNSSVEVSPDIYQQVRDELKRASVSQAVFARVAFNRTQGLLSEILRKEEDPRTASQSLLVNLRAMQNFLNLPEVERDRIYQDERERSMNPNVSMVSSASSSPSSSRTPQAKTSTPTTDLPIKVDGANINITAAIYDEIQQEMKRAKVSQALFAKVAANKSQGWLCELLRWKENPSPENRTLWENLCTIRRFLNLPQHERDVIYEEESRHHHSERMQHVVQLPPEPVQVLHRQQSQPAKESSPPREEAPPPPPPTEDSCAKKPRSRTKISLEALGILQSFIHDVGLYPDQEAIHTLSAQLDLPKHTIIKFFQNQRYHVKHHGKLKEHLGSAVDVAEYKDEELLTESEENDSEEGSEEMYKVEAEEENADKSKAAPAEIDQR
Chain of UniProt O75446 (O75446 whole entry, looked up): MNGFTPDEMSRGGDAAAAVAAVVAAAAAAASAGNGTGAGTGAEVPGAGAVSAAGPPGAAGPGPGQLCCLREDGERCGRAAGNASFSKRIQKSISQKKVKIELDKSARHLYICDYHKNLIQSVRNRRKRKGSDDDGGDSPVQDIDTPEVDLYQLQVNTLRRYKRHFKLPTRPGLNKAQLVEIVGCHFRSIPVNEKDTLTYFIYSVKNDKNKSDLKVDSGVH
Chain of UniProt Q8TC12 (Q8TC12 whole entry, looked up): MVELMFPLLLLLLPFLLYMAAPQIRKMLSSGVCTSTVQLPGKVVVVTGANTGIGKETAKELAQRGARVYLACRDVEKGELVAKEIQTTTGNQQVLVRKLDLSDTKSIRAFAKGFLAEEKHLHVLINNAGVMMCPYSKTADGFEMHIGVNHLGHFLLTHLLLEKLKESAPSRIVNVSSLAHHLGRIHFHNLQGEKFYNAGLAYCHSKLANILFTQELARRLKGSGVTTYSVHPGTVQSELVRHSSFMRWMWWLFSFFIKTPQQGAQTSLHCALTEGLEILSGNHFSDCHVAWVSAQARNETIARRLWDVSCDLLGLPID

Row | Target | log2 fold change [1] | log2 fold change [2] | log2 fold change [3] | log2 fold change [4] | log2 fold change [5] | log2 fold change [6] | log2 fold change [7] | log2 fold change [8] | log2 fold change [9] | log2 fold change [10]
1 | SBF1 isoform 4 (UniProt O95248) | 0.033 | -0.059 | 0.042 | -0.052 | -0.005 | -0.027 | -0.029 | 0.028 | -0.026 | -0.002
2 | RCAN1 (UniProt P53805) | 0.06 | -0.206 | -0.033 | -0.018 | -0.04 | 0.008 | 0.045 | -0.095 | 0.016 | -0.024
3 | RTN4IP1 (UniProt Q8WWV3) | -0.028 | 0.031 | -0.028 | 0.065 | -0.017 | -0.003 | 0.022 | 0.033 | -0.016 | 0.011
4 | RASA2 (UniProt Q15283) | 0.016 | -0.001 | -0.054 | -0.071 | -0.028 | 0.018 | -0.069 | -0.024 | 0.028 | -0.003
5 | RANBP2 (UniProt P49792) | 0.017 | 0.014 | -0.004 | -0.011 | -0.012 | -0.004 | -0.038 | -0.001 | -0.007 | -0.019
6 | RTTN (UniProt Q86VV8) | -0.002 | -0.196 | -0.123 | -0.103 | 0.045 | -0.043 | -0.056 | 0.14 | 0.036 | 0.098
7 | RNASEL (UniProt Q05823) | 0.103 | -0.025 | -0.019 | -0.01 | 0.099 | 0.009 | -0.062 | -0.031 | 0.005 | 0.006
8 | RAC2 (UniProt P15153) | 0.009 | 0.018 | 0.014 | -0.035 | -0.01 | 0.012 | 0.034 | 0.069 | -0.036 | 0.024
9 | RALGAPA1 isoform 6 (UniProt Q6GYQ0) | 0.056 | -0.093 | 0.098 | 0.065 | -0.105 | -0.064 | -0.015 | -0.042 | 0.031 | 0.004
10 | RARS (UniProt P54136) | 0.037 | 0.029 | -0.023 | 0.023 | 0.043 | 0.029 | -0.025 | -0.005 | 0.005 | 0.008
11 | RPS18 (UniProt P62269) | -0.021 | -0.088 | -0.007 | -0.006 | -0.004 | -0.012 | -0.007 | 0.005 | 0.004 | 0.047
12 | SCNM1 (UniProt Q9BWG6) | 0.045 | – | 0.044 | – | – | -0.005 | – | -0.054 | -0.158 | -0.021
13 | RNF2 (UniProt Q99496) | 0.061 | -0.088 | -0.031 | 0.036 | – | 0.002 | -0.01 | 0.048 | -0.037 | -0.039
14 | RAD54L (UniProt Q92698) | -0.026 | – | -0.005 | – | -0.072 | -0.071 | – | – | – | 0.02
15 | RAB5IF isoform 5 (UniProt Q9BUV8) | 0.193 | 0.021 | 0.082 | 0.001 | -0.052 | – | -0.036 | -0.065 | 0.034 | –
16 | RYR1 (UniProt P21817) | -0.077 | – | -0.174 | – | 0.012 | -0.025 | – | -0.029 | -0.057 | -0.003
17 | SEC16A isoform 2 (UniProt O15027) | – | – | – | – | – | -0.07 | – | – | – | -0.053
18 | SATB2 (UniProt Q9UPW6) | -0.019 | -0.044 | 0.022 | -0.01 | – | -0.006 | 0.031 | -0.033 | 0.009 | 0.027

Row | Target | log2 fold change [1] | log2 fold change [2] | log2 fold change [3] | log2 fold change [4] | log2 fold change [5] | log2 fold change [6] | log2 fold change [7] | log2 fold change [8] | log2 fold change [9] | log2 fold change [10]
19 | S100A6 (UniProt P06703) | 0.045 | 0.346 | -0.025 | 0 | – | -0.196 | 0.02 | 0.352 | 0.151 | -0.209
20 | RMI2 (UniProt Q96E14) | 0.051 | -0.246 | -0.121 | 0.206 | – | 0.002 | -0.121 | -0.044 | 0.117 | 0.054
21 | RNF24 isoform 2 (UniProt Q9Y225) | -0.146 | – | -0.053 | – | 0.083 | – | – | – | – | –
22 | RNPC3 (UniProt Q96LT9) | 0.004 | – | -0.059 | – | – | 0.011 | – | – | – | 0.076
23 | RAD54L2 (UniProt Q9Y4B4) | 0.186 | -0.176 | -0.103 | -0.035 | -0.135 | – | 0.002 | -0.046 | 0.055 | –
24 | RALGAPB isoform 3 (UniProt Q86X10) | – | – | – | – | -0.146 | – | – | -0.119 | 0 | –
25 | RLIM (UniProt Q9NVW2) | – | – | – | – | -0.021 | – | – | – | – | –
26 | RXRA (UniProt P19793) | 0.102 | – | 0.008 | – | – | -0.025 | – | – | – | 0.113
27 | RHBDD1 (UniProt Q8TEB9) | – | -0.476 | – | 0.19 | 0.337 | – | -0.056 | -0.093 | 0.159 | –
28 | SERAC1 (UniProt Q96JX3) | 0.004 | – | -0.235 | – | -0.014 | – | – | 0.123 | 0.056 | –
29 | RDH11 (UniProt Q8TC12) | 0.018 | 0.087 | -0.02 | 0.015 | – | 0.006 | -0.065 | -0.037 | 0.063 | 0.012
30 | SAP30 (UniProt O75446) | – | 0.06 | – | 0.025 | -0.037 | – | 0.013 | 0.011 | 0.067 | –
31 | SEC16A isoform 3 (UniProt O15027) | – | – | – | – | – | 0.41 | – | – | – | 0.123
32 | RHOU (UniProt Q7L0Q8) | -0.052 | 0.07 | -0.096 | -0.054 | – | 0.002 | 0.061 | -0.006 | 0.03 | -0.089
33 | RAP1B (UniProt F5GZG1) | -0.028 | 0.332 | 0.101 | -0.048 | -0.206 | – | -0.08 | -0.081 | 0.04 | –
34 | RXRB isoform 3 (UniProt P28702) | -0.025 | 0.006 | -0.038 | -0.014 | 0.051 | – | -0.039 | 0.011 | -0.015 | –
35 | RAD17 (UniProt O75943) | – | 0.005 | – | -0.1 | 0.014 | -0.047 | -0.458 (active) | 0.031 | 0.019 | 0.021
